# According to ChEMBL document CHEMBL2218924, “A broad activity screen in support of a chemogenomic map for kinase signalling research and drug discovery” (Biochem J, 2013):
# Columns and labels:
# [1] = molecular target: T1, Serine/threonine-protein kinase 3 (Homo sapiens) (UniProt Q13188); details: at 1 µM
# T1 sequence (whole entry): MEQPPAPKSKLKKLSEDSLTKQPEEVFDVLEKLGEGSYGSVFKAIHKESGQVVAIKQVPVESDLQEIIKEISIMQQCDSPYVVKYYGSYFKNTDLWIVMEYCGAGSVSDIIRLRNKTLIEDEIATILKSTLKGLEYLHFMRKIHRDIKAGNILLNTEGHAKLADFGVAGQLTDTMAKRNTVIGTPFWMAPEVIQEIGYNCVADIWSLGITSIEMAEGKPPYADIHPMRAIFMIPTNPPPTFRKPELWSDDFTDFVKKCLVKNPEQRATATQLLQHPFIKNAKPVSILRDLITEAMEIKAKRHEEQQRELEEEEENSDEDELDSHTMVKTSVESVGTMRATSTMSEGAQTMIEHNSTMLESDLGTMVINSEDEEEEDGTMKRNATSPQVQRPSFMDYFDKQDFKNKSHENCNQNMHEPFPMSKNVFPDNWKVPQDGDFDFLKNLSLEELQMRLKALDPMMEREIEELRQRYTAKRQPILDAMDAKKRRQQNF
# [2] = molecular target: T1, Serine/threonine-protein kinase 3 (Homo sapiens); details: at 10 µM
# [3] = molecular target: Serine/threonine-protein kinase 24 (Homo sapiens) (UniProt Q9Y6E0); details: at 1 µM
# [4] = molecular target: Serine/threonine-protein kinase 24 (Homo sapiens) (UniProt Q9Y6E0); details: at 10 µM
# [5] = molecular target: T2, Tyrosine-protein kinase Mer (Homo sapiens) (UniProt Q12866); details: at 1 µM
# T2 sequence (whole entry): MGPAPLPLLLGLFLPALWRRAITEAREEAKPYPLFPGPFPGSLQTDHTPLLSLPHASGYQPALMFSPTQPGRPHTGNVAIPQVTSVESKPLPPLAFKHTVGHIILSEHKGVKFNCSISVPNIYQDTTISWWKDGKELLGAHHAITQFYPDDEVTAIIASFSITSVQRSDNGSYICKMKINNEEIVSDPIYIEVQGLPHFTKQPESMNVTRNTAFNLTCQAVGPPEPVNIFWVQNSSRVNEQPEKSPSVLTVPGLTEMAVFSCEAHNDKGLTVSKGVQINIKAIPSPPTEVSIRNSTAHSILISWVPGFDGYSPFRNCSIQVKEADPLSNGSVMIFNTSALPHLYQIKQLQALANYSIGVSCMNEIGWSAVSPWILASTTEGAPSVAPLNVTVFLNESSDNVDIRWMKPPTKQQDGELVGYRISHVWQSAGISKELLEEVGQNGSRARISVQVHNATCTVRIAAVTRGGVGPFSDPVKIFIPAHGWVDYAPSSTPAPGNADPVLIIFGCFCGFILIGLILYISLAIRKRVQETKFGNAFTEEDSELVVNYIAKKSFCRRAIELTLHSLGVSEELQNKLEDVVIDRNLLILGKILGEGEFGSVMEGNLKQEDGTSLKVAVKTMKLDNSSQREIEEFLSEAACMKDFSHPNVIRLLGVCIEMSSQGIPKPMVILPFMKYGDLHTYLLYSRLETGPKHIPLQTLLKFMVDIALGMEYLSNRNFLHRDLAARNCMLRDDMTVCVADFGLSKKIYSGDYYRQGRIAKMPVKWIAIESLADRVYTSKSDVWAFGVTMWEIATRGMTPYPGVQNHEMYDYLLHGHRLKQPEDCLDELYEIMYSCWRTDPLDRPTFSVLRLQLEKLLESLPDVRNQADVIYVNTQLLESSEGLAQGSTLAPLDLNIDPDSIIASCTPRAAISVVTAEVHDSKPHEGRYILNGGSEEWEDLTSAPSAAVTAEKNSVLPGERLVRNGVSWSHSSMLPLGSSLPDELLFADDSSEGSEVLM
# [6] = molecular target: T2, Tyrosine-protein kinase Mer (Homo sapiens); details: at 10 µM
# [7] = molecular target: Hepatocyte growth factor receptor (Homo sapiens) (UniProt P08581); details: at 1 µM
# [8] = molecular target: Hepatocyte growth factor receptor (Homo sapiens) (UniProt P08581); details: at 10 µM
# [9] = molecular target: MAP kinase-interacting serine/threonine-protein kinase 2 (Homo sapiens) (UniProt Q9HBH9); details: at 1 µM
# [10] = molecular target: MAP kinase-interacting serine/threonine-protein kinase 2 (Homo sapiens) (UniProt Q9HBH9); details: at 10 µM
# [11] = molecular target: T3, Muscle, skeletal receptor tyrosine-protein kinase (Homo sapiens) (UniProt O15146); details: at 1 µM
# T3 sequence (whole entry): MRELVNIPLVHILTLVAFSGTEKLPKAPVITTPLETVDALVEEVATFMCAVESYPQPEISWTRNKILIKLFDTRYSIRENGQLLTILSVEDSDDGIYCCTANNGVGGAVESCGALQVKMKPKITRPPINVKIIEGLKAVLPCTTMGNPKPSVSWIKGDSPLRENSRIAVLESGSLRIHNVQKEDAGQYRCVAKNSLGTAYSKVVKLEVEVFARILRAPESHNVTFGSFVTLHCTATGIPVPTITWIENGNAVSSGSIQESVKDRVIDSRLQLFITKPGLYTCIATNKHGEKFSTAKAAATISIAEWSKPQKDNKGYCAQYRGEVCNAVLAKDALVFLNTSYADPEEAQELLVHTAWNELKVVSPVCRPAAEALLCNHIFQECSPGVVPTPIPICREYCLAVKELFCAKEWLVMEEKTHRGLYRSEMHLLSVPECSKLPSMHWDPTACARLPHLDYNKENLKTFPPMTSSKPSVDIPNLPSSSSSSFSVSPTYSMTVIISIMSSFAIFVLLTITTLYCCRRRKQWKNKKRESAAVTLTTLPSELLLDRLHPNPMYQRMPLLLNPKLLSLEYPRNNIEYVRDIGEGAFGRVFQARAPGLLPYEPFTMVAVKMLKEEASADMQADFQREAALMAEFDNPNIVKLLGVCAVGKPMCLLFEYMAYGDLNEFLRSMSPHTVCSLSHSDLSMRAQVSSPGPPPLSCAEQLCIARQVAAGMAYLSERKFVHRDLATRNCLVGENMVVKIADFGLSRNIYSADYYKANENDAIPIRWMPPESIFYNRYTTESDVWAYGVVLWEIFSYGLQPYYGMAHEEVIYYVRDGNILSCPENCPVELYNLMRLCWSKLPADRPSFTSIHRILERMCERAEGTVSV
# [12] = molecular target: T3, Muscle, skeletal receptor tyrosine-protein kinase (Homo sapiens); details: at 10 µM
# [13] = molecular target: T4, Serine/threonine-protein kinase Nek11 (Homo sapiens) (UniProt Q8NG66); details: at 1 µM
# T4 sequence (whole entry): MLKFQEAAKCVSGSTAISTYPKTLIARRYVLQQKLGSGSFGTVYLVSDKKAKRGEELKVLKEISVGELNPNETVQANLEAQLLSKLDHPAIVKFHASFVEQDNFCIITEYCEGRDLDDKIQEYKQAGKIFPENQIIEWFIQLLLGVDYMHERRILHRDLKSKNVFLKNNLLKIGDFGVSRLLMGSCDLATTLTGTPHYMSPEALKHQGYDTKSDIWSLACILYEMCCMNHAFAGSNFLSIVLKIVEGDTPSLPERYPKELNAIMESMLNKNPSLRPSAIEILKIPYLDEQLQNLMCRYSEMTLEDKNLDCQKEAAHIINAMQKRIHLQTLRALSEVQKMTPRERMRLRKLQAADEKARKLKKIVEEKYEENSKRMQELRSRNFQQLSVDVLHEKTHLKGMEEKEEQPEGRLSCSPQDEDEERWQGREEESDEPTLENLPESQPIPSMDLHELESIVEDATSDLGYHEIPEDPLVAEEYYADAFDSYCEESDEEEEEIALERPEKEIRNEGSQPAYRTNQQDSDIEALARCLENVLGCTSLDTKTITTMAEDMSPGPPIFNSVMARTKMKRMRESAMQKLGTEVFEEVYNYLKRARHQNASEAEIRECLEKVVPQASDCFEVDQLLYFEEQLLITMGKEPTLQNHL
# [14] = molecular target: T4, Serine/threonine-protein kinase Nek11 (Homo sapiens); details: at 10 µM
# [15] = molecular target: T5, Serine/threonine-protein kinase Nek2 (Homo sapiens) (UniProt P51955); details: at 1 µM
# T5 sequence (whole entry): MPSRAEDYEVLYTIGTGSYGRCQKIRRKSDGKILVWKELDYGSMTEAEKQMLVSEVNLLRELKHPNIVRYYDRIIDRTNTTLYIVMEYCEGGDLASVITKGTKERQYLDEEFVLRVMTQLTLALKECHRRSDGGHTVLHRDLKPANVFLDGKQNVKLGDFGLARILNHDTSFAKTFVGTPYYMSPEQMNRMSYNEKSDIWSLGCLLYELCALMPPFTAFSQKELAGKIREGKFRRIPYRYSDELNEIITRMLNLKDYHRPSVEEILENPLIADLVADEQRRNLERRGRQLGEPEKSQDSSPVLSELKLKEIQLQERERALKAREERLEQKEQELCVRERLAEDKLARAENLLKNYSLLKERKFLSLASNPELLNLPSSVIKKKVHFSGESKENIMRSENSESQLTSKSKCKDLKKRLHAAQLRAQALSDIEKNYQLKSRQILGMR
# [16] = molecular target: T5, Serine/threonine-protein kinase Nek2 (Homo sapiens); details: at 10 µM
# [17] = molecular target: T6, Serine/threonine-protein kinase Nek3 (Homo sapiens) (UniProt P51956); details: at 1 µM
# T6 sequence (whole entry): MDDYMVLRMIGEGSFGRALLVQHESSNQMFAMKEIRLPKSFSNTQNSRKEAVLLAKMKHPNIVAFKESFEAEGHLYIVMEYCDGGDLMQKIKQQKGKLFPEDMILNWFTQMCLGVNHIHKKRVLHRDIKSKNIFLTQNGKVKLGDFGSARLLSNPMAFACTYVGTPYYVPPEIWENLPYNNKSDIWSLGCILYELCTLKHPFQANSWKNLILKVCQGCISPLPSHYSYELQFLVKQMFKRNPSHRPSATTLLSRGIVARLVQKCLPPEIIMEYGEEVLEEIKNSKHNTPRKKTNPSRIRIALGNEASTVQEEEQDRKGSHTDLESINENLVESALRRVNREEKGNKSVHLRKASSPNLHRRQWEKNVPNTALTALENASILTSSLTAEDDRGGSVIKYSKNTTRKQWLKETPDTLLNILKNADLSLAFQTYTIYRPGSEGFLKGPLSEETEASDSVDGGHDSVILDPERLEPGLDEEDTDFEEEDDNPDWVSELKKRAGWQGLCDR
# [18] = molecular target: T6, Serine/threonine-protein kinase Nek3 (Homo sapiens); details: at 10 µM
# [19] = molecular target: Serine/threonine-protein kinase tousled-like 2 (Homo sapiens) (UniProt Q86UE8); details: at 1 µM
# [20] = molecular target: Serine/threonine-protein kinase tousled-like 2 (Homo sapiens) (UniProt Q86UE8); details: at 10 µM
# Chain of Hepatocyte growth factor receptor (Homo sapiens) (P08581 whole entry): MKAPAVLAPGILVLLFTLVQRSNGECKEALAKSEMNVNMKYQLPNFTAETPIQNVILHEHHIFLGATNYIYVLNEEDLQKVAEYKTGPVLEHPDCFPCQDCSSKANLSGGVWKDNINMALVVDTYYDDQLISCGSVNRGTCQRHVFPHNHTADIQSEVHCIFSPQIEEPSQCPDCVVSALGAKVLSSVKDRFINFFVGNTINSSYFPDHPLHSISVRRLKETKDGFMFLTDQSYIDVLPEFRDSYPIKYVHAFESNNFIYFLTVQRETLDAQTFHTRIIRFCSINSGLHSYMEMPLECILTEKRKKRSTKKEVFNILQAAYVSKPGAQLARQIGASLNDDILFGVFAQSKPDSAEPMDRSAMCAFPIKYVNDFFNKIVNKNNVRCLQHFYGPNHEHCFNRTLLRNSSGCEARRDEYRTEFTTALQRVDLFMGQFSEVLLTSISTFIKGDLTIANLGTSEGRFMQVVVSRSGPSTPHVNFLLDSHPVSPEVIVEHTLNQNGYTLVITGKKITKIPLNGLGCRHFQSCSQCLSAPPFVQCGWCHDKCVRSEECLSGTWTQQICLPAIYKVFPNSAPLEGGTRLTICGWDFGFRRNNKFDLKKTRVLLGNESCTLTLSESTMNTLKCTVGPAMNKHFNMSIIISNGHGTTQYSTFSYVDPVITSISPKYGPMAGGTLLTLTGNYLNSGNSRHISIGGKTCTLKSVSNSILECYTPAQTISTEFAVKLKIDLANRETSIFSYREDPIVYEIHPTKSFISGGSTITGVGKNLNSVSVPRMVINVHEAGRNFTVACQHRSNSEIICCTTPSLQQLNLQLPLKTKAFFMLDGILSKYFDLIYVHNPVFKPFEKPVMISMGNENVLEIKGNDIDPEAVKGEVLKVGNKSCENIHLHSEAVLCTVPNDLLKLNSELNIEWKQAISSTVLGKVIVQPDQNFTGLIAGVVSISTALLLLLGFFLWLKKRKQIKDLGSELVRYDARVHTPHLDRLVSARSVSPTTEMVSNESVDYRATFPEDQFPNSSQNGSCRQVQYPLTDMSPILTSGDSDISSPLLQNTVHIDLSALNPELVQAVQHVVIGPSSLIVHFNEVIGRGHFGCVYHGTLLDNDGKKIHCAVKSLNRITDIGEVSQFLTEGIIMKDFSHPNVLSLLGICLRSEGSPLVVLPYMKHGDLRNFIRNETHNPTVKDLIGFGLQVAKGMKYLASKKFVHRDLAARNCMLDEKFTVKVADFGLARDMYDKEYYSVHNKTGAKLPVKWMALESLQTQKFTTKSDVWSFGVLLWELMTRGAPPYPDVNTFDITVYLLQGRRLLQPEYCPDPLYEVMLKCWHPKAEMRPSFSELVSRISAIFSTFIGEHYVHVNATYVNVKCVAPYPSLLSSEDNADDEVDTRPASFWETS
# Chain of Serine/threonine-protein kinase 24 (Homo sapiens) (Q9Y6E0 whole entry, looked up): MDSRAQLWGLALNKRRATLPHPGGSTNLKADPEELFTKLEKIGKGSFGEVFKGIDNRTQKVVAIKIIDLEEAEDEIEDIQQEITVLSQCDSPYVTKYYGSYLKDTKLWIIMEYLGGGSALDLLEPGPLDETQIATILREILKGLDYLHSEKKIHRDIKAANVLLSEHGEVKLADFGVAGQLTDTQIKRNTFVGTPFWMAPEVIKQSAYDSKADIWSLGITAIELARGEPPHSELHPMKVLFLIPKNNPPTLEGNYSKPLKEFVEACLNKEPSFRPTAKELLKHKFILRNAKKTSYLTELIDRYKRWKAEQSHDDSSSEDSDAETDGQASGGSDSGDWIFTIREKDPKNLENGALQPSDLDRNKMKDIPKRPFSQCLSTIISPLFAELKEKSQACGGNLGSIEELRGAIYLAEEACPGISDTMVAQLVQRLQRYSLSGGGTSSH
# Chain of Serine/threonine-protein kinase tousled-like 2 (Homo sapiens) (Q86UE8 whole entry, looked up): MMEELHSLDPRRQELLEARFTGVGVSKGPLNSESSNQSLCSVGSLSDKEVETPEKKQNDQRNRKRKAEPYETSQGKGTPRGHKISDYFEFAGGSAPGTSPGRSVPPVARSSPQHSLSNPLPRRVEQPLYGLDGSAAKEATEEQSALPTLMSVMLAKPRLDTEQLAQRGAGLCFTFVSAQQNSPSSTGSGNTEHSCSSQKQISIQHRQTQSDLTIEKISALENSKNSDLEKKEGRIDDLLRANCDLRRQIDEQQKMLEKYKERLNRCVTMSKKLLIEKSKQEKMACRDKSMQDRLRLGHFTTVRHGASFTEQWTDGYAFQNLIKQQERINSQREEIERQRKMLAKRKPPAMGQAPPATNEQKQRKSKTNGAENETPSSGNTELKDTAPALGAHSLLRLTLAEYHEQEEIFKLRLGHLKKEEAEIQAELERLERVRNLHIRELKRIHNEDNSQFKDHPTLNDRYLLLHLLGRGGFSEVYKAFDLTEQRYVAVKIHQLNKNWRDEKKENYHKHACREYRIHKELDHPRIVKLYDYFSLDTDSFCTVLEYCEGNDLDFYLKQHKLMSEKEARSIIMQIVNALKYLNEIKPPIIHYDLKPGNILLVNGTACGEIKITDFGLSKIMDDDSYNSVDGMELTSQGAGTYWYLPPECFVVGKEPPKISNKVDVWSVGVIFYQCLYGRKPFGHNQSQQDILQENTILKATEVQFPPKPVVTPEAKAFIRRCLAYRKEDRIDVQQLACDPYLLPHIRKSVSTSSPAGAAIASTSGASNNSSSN
# Chain of MAP kinase-interacting serine/threonine-protein kinase 2 (Homo sapiens) (Q9HBH9 whole entry, looked up): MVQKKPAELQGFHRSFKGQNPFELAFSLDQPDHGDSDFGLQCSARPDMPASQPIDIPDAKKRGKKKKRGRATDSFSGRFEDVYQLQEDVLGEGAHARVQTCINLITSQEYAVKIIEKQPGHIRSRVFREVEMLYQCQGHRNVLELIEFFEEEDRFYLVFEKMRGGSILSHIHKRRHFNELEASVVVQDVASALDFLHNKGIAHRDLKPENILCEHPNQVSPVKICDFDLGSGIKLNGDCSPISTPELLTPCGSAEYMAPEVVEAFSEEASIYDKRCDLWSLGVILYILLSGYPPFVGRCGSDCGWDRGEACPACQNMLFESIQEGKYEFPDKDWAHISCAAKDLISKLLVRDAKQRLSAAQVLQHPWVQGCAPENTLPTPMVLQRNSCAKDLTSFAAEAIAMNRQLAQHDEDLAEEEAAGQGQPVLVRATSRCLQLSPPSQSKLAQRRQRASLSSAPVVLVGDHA
Compound,residual activity [1],residual activity [2],residual activity [3],residual activity [4],residual activity [5],residual activity [6],residual activity [7],residual activity [8],residual activity [9],residual activity [10],residual activity [11],residual activity [12],residual activity [13],residual activity [14],residual activity [15],residual activity [16],residual activity [17],residual activity [18],residual activity [19],residual activity [20]
Oc1ccc(-c2nc(-c3ccc(F)cc3)c(-c3ccncc3)[nH]2)cc1,108%,90%,93%,77%,110%,96%,117%,37%,117%,94%,92%,77%,85%,66%,127%,99%,85%,104%,112%,100%
Cc1cccc(-c2[nH]c(C(C)(C)C)nc2-c2ccc3c(c2)OCO3)n1,–,94%,79%,72%,107%,97%,–,–,–,–,98%,87%,80%,107%,88%,95%,–,–,96%,95%
COc1cc2ncnc(Nc3ccc(Oc4ccccc4)cc3)c2cc1OC,96%,80%,111%,124%,53%,38%,–,–,52%,16%,71%,73%,100%,105%,92%,96%,106%,97%,106%,98%
CO[C@@H]1[C@H](N(C)C(=O)c2ccccc2)C[C@H]2O[C@]1(C)n1c3ccccc3c3c4c(c5c6ccccc6n2c5c31)C(=O)NC4,3%,0%,17%,7%,8%,6%,35%,40%,44%,27%,32%,13%,47%,49%,82%,86%,102%,37%,–,72%
Cc1cc2ncc(-c3ccccc3)nc2cc1C,88%,95%,65%,83%,107%,90%,87%,134%,–,–,101%,75%,97%,93%,92%,105%,–,93%,103%,99%
COc1cc2ncnc(Nc3ccc(NC(=O)c4ccccc4)cc3)c2cc1OC,–,95%,90%,–,108%,59%,88%,23%,98%,57%,–,98%,96%,103%,105%,95%,–,–,109%,86%
Cn1nc2c3c(cccc31)C(=O)c1ccccc1-2,97%,–,74%,69%,53%,21%,–,84%,81%,72%,75%,81%,48%,55%,95%,84%,74%,91%,95%,–
Nc1ccc2ncnc(NCCc3ccc(Oc4ccccc4)cc3)c2c1,100%,72%,99%,72%,95%,62%,124%,80%,105%,74%,92%,49%,68%,55%,114%,101%,81%,109%,111%,100%
Cc1cncc2cccc(S(=O)(=O)N3CCCN(C(=O)CN)C[C@H]3C)c12,–,–,61%,71%,79%,21%,84%,123%,–,72%,90%,67%,88%,86%,78%,92%,–,–,–,82%
